Data published in PubChem BioAssay (NCI).
This is part of a sample that, as a whole, favours compounds with a hit. Of some 79,000 tested, about 15% had one in any assay. A number with no mark means an inactive call. Calls of active or inactive are those of the source. Cut-off read from the data, not from the text of the source: active = growth inhibition above about 70%; inactive = the rest.

Experiment: NCI Yeast Anticancer Drug Screen. Data for the sgs1 strain (AID 173);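 note: 0% = growth of vehicle-only control cultures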
Conditions: S. cerevisiae sgs1 mutant, stronger effect = higher value
Protocol: Growth inhibition of yeast strains with defined genetic alterations is measured as a screen for potential anti-cancer activity. Selected strains with alterations in DNA damage repair or cell cycle control were exposed to compounds and growth inhibition was measured relative to vehicle treated controls. The strain used in this assay is sgs1

SMILES	growth inhibition (at 1.2 µM) [%]	growth inhibition (at 3.7 µM)	growth inhibition (at 11.0 µM)	growth inhibition (at 33.0 µM)	growth inhibition (at 100.0 µM)
N#CC(=S)Nc1cccc(Cl)c1	2	7%	24%	43%	70% (active)
O=[N+]([O-])c1cccc2nc3ccccc3c(NCCc3cccc[n+]3[O-])c12	43	75% (active)	89% (active)	93% (active)	96% (active)
C(=N/NC1=NCCN1)/c1c2ccccc2c(/C=N\NC2=NCCN2)c2ccccc12	0	8%	22%	81% (active)	92% (active)
Clc1c(Cl)c(Cl)c2c(nnn2C2CCCO2)c1Cl (stereo not given)	-30	-13%	-1%	12%	83% (active)
CC1OC(OC2CCCc3c(O)c4c(c(O)c32)C(=O)c2ccccc2C4=O)CC(N)C1O (stereo not given)	-12	-7%	34%	97% (active)	99% (active)
CCCCCC#CCOC(=O)C(=[N+]=[N-])P(=O)(c1ccccc1)c1ccccc1	17	21%	15%	16%	98% (active)
CC(C)c1cccc(O)c(=O)c1	-3	-11%	-1%	60%	98% (active)
CC(=O)N1C(=O)/C(=C\C(=O)c2ccc([N+](=O)[O-])cc2)c2ccccc21	-13	27%	66%	96% (active)	96% (active)
